Records with an inconclusive call do not appear. Active and inactive are the calls of the source. Unless noted, calls come from the whole dose curve; as a rule, active = well fitted curve in the direction sought with a large enough effect; inconclusive = small, poorly fitted or top-dose-only effect, or another doubt; inactive = no such curve, though single readings can be large; an effect the other way counts as inactive or inconclusive.
Experiments:
[1] = molecular target: Mitogen-activated protein kinase 10 (Mus musculus) (UniProt Q61831); assay: JNK3 AlphaScreen Assay (AID 530; active = well fitted curve in either direction with a large enough effect, not every such curve was filed as active;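 note: kinase came from lysate of stimulated human HepG2 cells; signal reports phosphorylation of biotinylated GST-cJun 1-79 at Ser73 with 10 µM ATP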)
Method in brief: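 Kinase buffer: 20 mM Tris-HCl pH 7.6, 10 mM MgCl2, 1 mM DTT, 0.1 mM Na3VO4, 0.01% Tween-20; ATP 10 uM. Substrate biotin-GST-cJun(1-79), enzyme from activated HepG2 lysates. Detection by Ser73 phospho-antibody AlphaScreen.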

[2] = S16 Schwann cell viability assay (CellTiter-Glo assay) (AID 624031);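 note: cellular ATP luminescence as a viability measure; nearly all actives have a fitted effect of over 70% in size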
Method in brief: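 Luminescent ATP read-out (CellTiter-Glo) after 24 h compound exposure of native S16 rat Schwann cells at 37 °C. Signals were normalized between cell-free wells and DMSO-treated cells, set as 0% activity.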

[3] = S16 Schwann cell PMP22 intronic element firefly luciferase assay (AID 624032); note: nearly all actives have a fitted effect of over 30% in size
Method in brief: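 Luciferase reporter of PMP22 intronic-element expression in stably transfected S16 rat Schwann cells, read by ONE-Glo luminescence after 24 h compound exposure at 37 C. Activity scaled between DMSO (0%) and positive-control PTC124; concentration-effect curves quality-classified.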

CP256 = assay: qHTS profiling for inhibitors of Plasmodium falciparum proliferation (AID 504749); note: nearly all actives have a fitted effect of over 60% in size; note: potency is the fitted concentration of half-maximal effect; conditions: P. falciparum in erythrocytes, SYBR Green DNA, 72 h; series mostly up to 12.8 µM
Method in brief: (§1)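 In a 72 h erythrocytic culture (37 C, humidified, 5% CO2) at 2.5% hematocrit and 0.3% starting parasitemia, compounds were tested; SYBR Green I in detergent lysis buffer stained parasite DNA overnight.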

CP335 = assay: as above; conditions: P. falciparum in erythrocytes, SYBR Green DNA, 72 h; series mostly up to 12.8 µM
Method in brief: as §1

Dd2 = assay: as above; conditions: P. falciparum in erythrocytes, SYBR Green DNA, 72 h; series mostly up to 12.8 µM
Method in brief: as §1

P93_24 = assay: as above; conditions: P. falciparum in erythrocytes, SYBR Green DNA, 72 h; series mostly up to 12.8 µM
Method in brief: as §1

P94_40 = assay: as above; conditions: P. falciparum in erythrocytes, SYBR Green DNA, 72 h; series mostly up to 12.8 µM
Method in brief: as §1

TAB109 = assay: as above; conditions: P. falciparum in erythrocytes, SYBR Green DNA, 72 h; series mostly up to 12.8 µM
Method in brief: as §1

CP194 = assay: as above; conditions: P. falciparum in erythrocytes, SYBR Green DNA, 72 h; series mostly up to 12.8 µM
Method in brief: as §1

CP201 = assay: as above; conditions: P. falciparum in erythrocytes, SYBR Green DNA, 72 h; series mostly up to 12.8 µM
Method in brief: as §1

CP203 = assay: as above; conditions: P. falciparum in erythrocytes, SYBR Green DNA, 72 h; series mostly up to 12.8 µM
Method in brief: as §1

CP211 = assay: as above; conditions: P. falciparum in erythrocytes, SYBR Green DNA, 72 h; series mostly up to 12.8 µM
Method in brief: as §1

CP266 = assay: as above; conditions: P. falciparum in erythrocytes, SYBR Green DNA, 72 h; series mostly up to 12.8 µM
Method in brief: as §1

CP268 = assay: as above; conditions: P. falciparum in erythrocytes, SYBR Green DNA, 72 h; series mostly up to 12.8 µM
Method in brief: as §1

CP291 = assay: as above; conditions: P. falciparum in erythrocytes, SYBR Green DNA, 72 h; series mostly up to 12.8 µM
Method in brief: as §1

CP297 = assay: as above; conditions: P. falciparum in erythrocytes, SYBR Green DNA, 72 h; series mostly up to 12.8 µM
Method in brief: as §1

CP325 = assay: as above; conditions: P. falciparum in erythrocytes, SYBR Green DNA, 72 h; series mostly up to 12.8 µM
Method in brief: as §1

DIV30 = assay: as above; conditions: P. falciparum in erythrocytes, SYBR Green DNA, 72 h; series mostly up to 12.8 µM
Method in brief: as §1

PC26 = assay: as above; conditions: P. falciparum in erythrocytes, SYBR Green DNA, 72 h; series mostly up to 12.8 µM
Method in brief: as §1

Measured: Potency

C1CCC(C(C[C@@H]2CCCCN2)C2CCCCC2)CC1
inactive: [1]

CC(=O)N(C[C@@H](C)C(=O)O)c1c(I)cc(I)c(N)c1I
inactive: [1] | [2] | [3] | CP256 | CP335 | Dd2 | P93_24 | P94_40 | TAB109

O=C(OC[C@@H](O)CO)c1ccccc1Nc1ccnc2cc(Cl)ccc12
not listed: [3] | CP256
inactive: all other assays above

CCC(=O)[C@@]1(C)[C@H](C)C[C@@H]2[C@@H]3CCC4=CC(=O)C=C[C@@]4(C)[C@H]3[C@H](O)C[C@]21C
not listed: CP335 | P93_24
inactive: all other assays above

CCOC(=O)O[C@]1(C(=O)COC(=O)CC)CC[C@@H]2[C@@H]3CCC4=CC(=O)C=C[C@@]4(C)[C@H]3[C@H](O)C[C@]21C
inactive: all assays above

CO[C@@H]1CC[C@@]2(C)[C@@H](CC[C@@]3(C)[C@H]2CC=C2[C@H]4CC(C)(C)[C@H](O)[C@@H](OC(C)=O)[C@]4(CO)[C@H](O)C[C@]23C)[C@@]1(C)CO (tested in a mixture with another compound)
inactive: [1]

NCC[C@H](O)C(=O)N[C@H]1C[C@@H](N)[C@@H](O[C@H]2O[C@@H](CN)[C@@H](O)[C@@H](O)[C@@H]2O)[C@@H](O)[C@@H]1O[C@H]1O[C@@H](CO)[C@@H](O)[C@@H](N)[C@@H]1O
inactive: [1]

CCN(CC)CCOC(=O)[C@@H](c1ccccc1)C1CCCCC1
inactive: [1]

CCN(CC)[C@@H](C)CN1c2ccccc2Sc2ccccc21
active: Dd2 1.26 µM
inactive: [1] | [2] | [3] | CP211 | CP256 | CP266 | CP297 | CP325 | DIV30

CO/N=C(\C(=O)N[C@@H]1C(=O)N2C(C(=O)O)=C(COC(N)=O)CS[C@@H]12)c1ccco1
inactive: [1]

CCOC(=O)Oc1c(OC)cc(C(=O)O[C@H]2C[C@H]3CN4CCc5c([nH]c6cc(OC)ccc56)[C@@H]4C[C@H]3[C@@H](C(=O)OC)[C@@H]2OC)cc1OC
active: CP297 7.21 µM | DIV30 7.21 µM | P93_24 3.98 µM | PC26 5.73 µM | TAB109 3.55 µM
inactive: [1]

CN(C/C=C\c1ccccc1)Cc1cccc2ccccc12
not listed: [2] | [3] | CP194 | CP211 | CP291 | CP297
inactive: all other assays above

C=Cc1c(C)c2cc3nc(cc4[nH]c(cc5nc(cc1[nH]2)C(C)=C5CCC(=O)O)c(CCC(=O)OC)c4C)[C@@]1(C)C3=CC=C(C(=O)OC)[C@H]1C(=O)OC (tested in a mixture with another compound)
active: CP335 3.79 µM | Dd2 2.24 µM | P93_24 8.91 µM | P94_40 3.55 µM | TAB109 5.01 µM
not listed: [1] | [3] | CP256 | CP203 | CP211 | CP268
inactive: all other assays above

Cc1onc(-c2c(F)cccc2Cl)c1C(=O)N[C@H]1C(=O)N2[C@H]1SC(C)(C)[C@H]2C(=O)O
inactive: [1]

O=c1cc(-c2cccc(O)c2)oc2cc(O)ccc12
inactive: [1]

C=C(C)[C@H]1CC[C@]2(C(=O)O)CC[C@]3(C)[C@@H](CC[C@H]4[C@@]5(C)CC[C@@H](O)C(C)(C)[C@@H]5CC[C@@]43C)[C@H]12
inactive: [1]

O[C@@](CCN1CCCCC1)(c1ccccc1)[C@@H]1C[C@H]2C=C[C@@H]1C2
inactive: [1]

CO[C@H]1[C@@H](OC(N)=O)[C@H](O)[C@@H](Oc2ccc3c(O)c(NC(=O)c4ccc(O)c(CC=C(C)C)c4)c(=O)oc3c2C)OC1(C)C
not listed: CP266 | CP297
inactive: all other assays above

CC=C(/C(=C/C)c1ccc(O)cc1)c1ccc(O)cc1
inactive: all assays above

CC[C@@H]1OC(=O)[C@H](C)[C@H](O[C@@H]2C[C@](C)(OC)[C@H](O)[C@H](C)O2)[C@H](C)[C@H](O[C@@H]2O[C@@H](C)C[C@@H](N(C)C)[C@@H]2O)[C@](C)(O)C[C@H](C)C(=NOCOCCOC)[C@H](C)[C@H](O)[C@]1(C)O
not listed: CP256 | Dd2 | CP211 | CP266 | CP297
inactive: all other assays above

COc1cc2c(cc1OC)-c1cc3ccc(OC)c(OC)c3c[n+]1CC2
inactive: [1]

COc1cccc(-c2nc(NCCc3c[nH]c4ccc(OC)cc34)c3ccccc3n2)c1
inactive: [1]

C[C@@H](Cc1cccc(C(F)(F)F)c1)NCCOC(=O)c1ccccc1
inactive: [1]

CN1CCC[C@@H](CC2c3ccccc3Sc3ccccc32)C1
inactive: [1] | CP211 | CP256 | CP266 | CP297 | CP325 | CP335

Nc1c2ccccc2nc2c(O)cccc12
inactive: [1]

CN(C)CCn1nnnc1SCC1=C(C(=O)O)N2C(=O)[C@@H](NC(=O)Cc3csc(N)n3)[C@@H]2SC1
not listed: [1] | CP335 | P93_24 | P94_40 | TAB109 | DIV30 | PC26
inactive: all other assays above

CS(=O)(=O)c1ccc([C@H](O)[C@H](CO)NC(=O)C(Cl)Cl)cc1
inactive: [1] | [2] | [3] | CP266 | DIV30 | PC26

O=C(O)[C@@H]1[C@@H]2C[C@H]3c4[nH]c5ccccc5c4CCN3C[C@@H]2CC[C@@H]1O
inactive: [1] | [2] | [3] | CP203 | CP268 | Dd2 | PC26

C[C@@H](C(=O)O)c1ccc(C(=O)c2ccccc2)s1
not listed: CP266
inactive: all other assays above

O=C(Nc1ccccc1)OC[C@H](CN1CCCCC1)OC(=O)Nc1ccccc1
inactive: all assays above

Cc1cc2ccc(=O)oc2cc1OC[C@@H](O)C(C)(C)O
inactive: [1]

C[C@@H]1O[C@H](O[C@@H]2\C=C/C=C\C=C/C=C\C[C@H](C)OC(=O)/C=C\[C@H]3O[C@@H]3C[C@H](O)C[C@]3(O)C[C@@H](O)[C@@H](C(=O)O)[C@H](C2)O3)[C@@H](O)[C@H](N)[C@@H]1O (stereo in doubt)
not listed: [1] | CP268
inactive: all other assays above

COc1cc(N[C@@H](C)CCCN)c2ncccc2c1
inactive: [1]
active: CP194 3.61 µM | CP201 4.55 µM | CP203 3.61 µM | CP211 2.28 µM | CP256 1.26 µM | CP268 1.61 µM | CP291 1.81 µM | CP297 3.61 µM | CP325 2.03 µM | CP335 4.05 µM | DIV30 2.03 µM | Dd2 1.41 µM | P93_24 1 µM | P94_40 1.41 µM | PC26 2.28 µM | TAB109 1.78 µM

C[C@@](N)(C(=O)O)c1cccc(CC(=O)O)c1
inactive: [1]

Cc1ncc([N+](=O)[O-])n1C[C@H](O)CCl
not listed: [3] | TAB109
inactive: all other assays above

CC(=O)S[C@H]1CC2=CC(=O)CC[C@@]2(C)[C@H]2CC[C@@]3(C)[C@H](CC[C@]34CCC(=O)O4)[C@@H]12
inactive: [1]

CCC(C)(C)C(=O)O[C@@H]1C[C@H](C)C=C2C=C[C@H](C)[C@@H](CC[C@H]3C[C@@H](O)CC(=O)O3)[C@H]21
not listed: CP335 | Dd2 | P94_40
inactive: all other assays above

O[C@@](CCN1CCCC1)(c1ccccc1)C1CCCCC1
inactive: [1] | [2] | [3] | CP256 | CP266 | CP268 | CP291 | CP297 | CP335

CCN[C@@H]1C[C@H](N)[C@H](O[C@H]2OC(CN)=CC[C@H]2N)[C@@H](O)[C@H]1O[C@H]1OC[C@@](C)(O)[C@@H](NC)[C@@H]1O
inactive: all assays above

Reference: PubChem BioAssay (NCATS)
